An excerpt weighted towards active compounds, which were near 7.5% of everything screened.
Rab9 prom act = activates the Rab9 promoter; Huh7 Rab9 promoter-luciferase reporter, luminescence, 24 h; Potency, µM (series often up to 9.22 µM), for the others: at the highest dose activation, negative = inhibition, actives largely listed as activators; hit rate 2.8% among 320,000; also: % of control where 0% means no effect; nearly all actives have a fitted effect of over 60% in size
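Huh7 reporter line, Rab9 promoter upstream of luciferase. Compound exposure 24 h at 37 °C in reduced-serum medium with 10% FBS. Read-out: luminescence.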
SMN2 splice enh = enhancers of SMN2 splice variant expression; HEK293 SMN2-luciferase splicing reporter, luminescence, 30-36 h; Potency, µM (top dose mostly 46.1 µM), for inactives: top-dose activity change, positive = activation, usual class: activators; hit rate 2.8% among 210,000; AID 1458; also: % of control where 0% means no effect; nearly all actives have a fitted effect of over 55% in size
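qHTS luciferase splicing reporter: luminescence rises when SMN2 exon 7 is included in transfected HEK293 cells. Compound exposure lasted 30-36 h at 37C, with 4.5 mM final sodium butyrate as control, followed by a ONE-Glo read.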
NPC1 promoter act = activates the NPC1 promoter; Huh7 NPC1 promoter luciferase reporter, 24 h; AID 485313; hit rate 2.4% among 320,000; Potency, µM (highest dose often 9.22 µM), for the others: at the highest dose activation, usual class: activators; also: % of control where 0% means no effect; nearly all actives have a fitted effect of over 60% in size
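Luminescence from an NPC1 promoter-driven luciferase reporter in stably transfected Huh7 cells was measured after 24 h compound treatment at 37 °C, followed by 10 min ambient incubation with luciferase detection reagent.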
KinaseGlo FLuc = Kinase-Glo luciferase inhibition (counter-screen); Q27757; Kinase-Glo luciferase, ATP luminescence, 8 min; Potency, µM (top dose mostly 38.3 µM), for inactives: at the highest dose activity change, negative = inhibition, hits mostly inhibitors; hit rate 0.28% among 200,000; also: % is scaled to controls: 0 for no effect and ±100 for the full control effect; nearly all actives have a fitted effect of over 60% in size
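Substrate mix (final 50 mM imidazole pH 7.2, 50 mM KCl, 7 mM MgCl2, 10 uM ATP, 0.01% Tween 20, 0.05% BSA) plus pin-tool compound, then Kinase-Glo detection mix; 8 min ambient, luminescence read.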
ELG1 genotoxic = induces genotoxicity in HEK293T cells with luciferase-tagged ELG1 | HEK293T ELG1-luciferase reporter, luminescence, 16 h | Potency, µM (top dose mostly 46 µM), for inactives: at the top dose activity change, positive = activation, usual class: activators | hit rate 1.3% among 330,000; also: % of control where 0% means no effect; nearly all actives have a fitted effect of over 60% in size
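Screening used a luciferase reporter fused to human ELG1 in HEK293T cells. Luminescence was read on a CCD plate imager after 16 hr exposure and 30 min ONE-Glo incubation.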
FLuc modulator = inhibits or activates purified firefly luciferase, miR-21 counter-screen. P08659. AID 588342. hit rate 6.9% among 360,000. purified FLuc, Km substrates, luminescence inhibition. Potency, µM (highest dose often 57.5 µM), for the others: at the highest dose activity change, negative = inhibition, most hits filed as inhibitors;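 also: plate controls were vehicle for no effect and reference inhibitor for full effect; nearly all actives have a fitted effect of over 55% in size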
Target sequence (P08659 whole entry, looked up): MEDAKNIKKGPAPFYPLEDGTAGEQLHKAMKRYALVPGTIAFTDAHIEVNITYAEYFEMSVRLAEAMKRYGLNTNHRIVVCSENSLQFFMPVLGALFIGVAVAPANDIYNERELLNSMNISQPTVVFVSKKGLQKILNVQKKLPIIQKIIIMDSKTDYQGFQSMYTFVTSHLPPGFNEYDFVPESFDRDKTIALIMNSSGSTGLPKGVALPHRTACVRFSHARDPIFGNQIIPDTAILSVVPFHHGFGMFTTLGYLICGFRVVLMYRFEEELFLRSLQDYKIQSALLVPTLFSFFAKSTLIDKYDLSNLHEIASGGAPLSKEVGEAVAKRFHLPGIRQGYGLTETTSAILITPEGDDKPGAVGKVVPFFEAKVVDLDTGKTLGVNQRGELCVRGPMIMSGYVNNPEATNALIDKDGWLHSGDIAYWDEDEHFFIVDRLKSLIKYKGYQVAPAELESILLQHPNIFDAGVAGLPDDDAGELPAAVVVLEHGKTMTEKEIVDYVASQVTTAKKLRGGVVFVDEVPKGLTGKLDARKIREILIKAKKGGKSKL
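Biochemical qHTS of compounds, final roughly 60 µM downward over six points, against 10 nM purified firefly luciferase using Km concentrations of substrates (10 uM D-luciferin, 10 uM ATP) in Tris acetate pH 7.5 buffer; luminescence output.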
* = called active by the depositor; [ ] = remark or other dose. Calls follow the shape of the dose curve; as a rule, active = well fitted curve in the direction sought with a large enough effect; inconclusive = small, poorly fitted or top-dose-only effect, or another doubt; inactive = no such curve, though single readings can be large; an effect the other way counts as inactive or inconclusive. Potency is read from the fitted curve at half-maximal effect.

How did Nc1nccc(Nc2ccc(S(N)(=O)=O)cc2)n1 do in these assays?
SMN2 splice enh: -4%[9.22 µM]; KinaseGlo FLuc: 0%[7.66 µM]

Results for Nc1cnc(Nc2ccc(Br)cc2)nc1N ?
Rab9 prom act: inconclusive; NPC1 promoter act: 22%; ELG1 genotoxic: inconclusive; FLuc modulator: 15µM*

How did O=C(Nc1ccc(F)cc1)Nc1csc2ccccc12 do in these assays?
Rab9 prom act: 21%; NPC1 promoter act: 24%; ELG1 genotoxic: -6%; FLuc modulator: 24µM*

Results for Clc1ccc(-c2cn3cccnc3n2)cc1 ?
Rab9 prom act: inconclusive; SMN2 splice enh: -5%; NPC1 promoter act: 27%; KinaseGlo FLuc: -8%; ELG1 genotoxic: 16µM*; FLuc modulator: 11µM*

What do the screens show for `O=C(NN=C1CCCCCC1)c1cn(-c2ccccc2)nc1-c1ccccc1`?
Rab9 prom act: 1%; SMN2 splice enh: -29%; NPC1 promoter act: -3%; KinaseGlo FLuc: 1%; ELG1 genotoxic: 0%; FLuc modulator: 15µM*

What do the screens show for `O=C(CCSc1ccc(Cl)cc1)N1CCCCCC1`?
Rab9 prom act: 3.5µM*; SMN2 splice enh: 7%; NPC1 promoter act: inconclusive; KinaseGlo FLuc: -2%; ELG1 genotoxic: 14%; FLuc modulator: 19µM*

How did O=C(Nc1nc2ccccc2s1)c1cnccn1 do in these assays?
Rab9 prom act: 0.32µM*; SMN2 splice enh: 6.3µM*; NPC1 promoter act: 1.1µM*; KinaseGlo FLuc: 7.9µM*; ELG1 genotoxic: 0.46µM*; FLuc modulator: 2.1µM*

Results for CC(=O)c1ccc(NC(=O)Nc2ccc([N+](=O)[O-])cc2)cc1 ?
Rab9 prom act: 27%; SMN2 splice enh: 13µM*; NPC1 promoter act: inconclusive; KinaseGlo FLuc: -1%; ELG1 genotoxic: inconclusive; FLuc modulator: -16%

Results for COc1ccc(S(=O)(=O)N(C)c2ccc(C(=O)N3CCC(C(N)=O)CC3)cc2)cc1OC ?
Rab9 prom act: -1%; SMN2 splice enh: 25%; NPC1 promoter act: -1%; KinaseGlo FLuc: 2%; ELG1 genotoxic: -1%; FLuc modulator: 0%

Results for COc1cccc(N2C(=O)N(CC(=O)NCc3cccc(OC)c3OC)c3ccccc3S2(=O)=O)c1 ?
FLuc modulator: 0%

How did Cc1ccc2nc(-c3ccccn3)oc2c1 do in these assays?
Rab9 prom act: 0.63µM*; SMN2 splice enh: 7.1µM*; NPC1 promoter act: 1.6µM*; KinaseGlo FLuc: 13µM*; ELG1 genotoxic: inconclusive; FLuc modulator: 1.9µM*

What do the screens show for `Cn1cc(S(=O)(=O)N2CCOCC2)cc1C(=O)Nc1ccc(Cl)c(C(F)(F)F)c1`?
FLuc modulator: 5%

Results for Cc1ccccc1OCc1nnc2c3cnn(C)c3ncn12 ?
Rab9 prom act: 4µM*; SMN2 splice enh: 19%; NPC1 promoter act: 3.2µM*; KinaseGlo FLuc: -9%; ELG1 genotoxic: inconclusive; FLuc modulator: 21µM*

Results for Cc1ccc(NC(=O)OCc2cc(-c3ccccc3)on2)cc1 ?
Rab9 prom act: 19%; SMN2 splice enh: 20%; NPC1 promoter act: 14%; KinaseGlo FLuc: -1%; ELG1 genotoxic: 15%; FLuc modulator: inconclusive

Results for Cc1nn(CC(=O)Nc2ccc(Cl)cc2Cl)c(=O)c2ccccc12 ?
Rab9 prom act: 3%; NPC1 promoter act: 0%; ELG1 genotoxic: -1%; FLuc modulator: 8%

How did CC(C)(C)c1nnc(NC(=O)c2ccc3c(c2)OCO3)s1 do in these assays?
Rab9 prom act: 2.5µM*; NPC1 promoter act: 2µM*; ELG1 genotoxic: inconclusive; FLuc modulator: 6.7µM*

Results for COc1ccc(C)cc1NC(=O)COC(=O)Cc1ccc(-c2ccccc2)cc1 ?
Rab9 prom act: 0%; NPC1 promoter act: -1%; ELG1 genotoxic: 7%; FLuc modulator: inconclusive

Results for CCc1nnc(NC(=O)Nc2ccccc2OC)s1 ?
Rab9 prom act: 30%; SMN2 splice enh: inconclusive; NPC1 promoter act: 12%; KinaseGlo FLuc: -5%; ELG1 genotoxic: inconclusive; FLuc modulator: inconclusive

Screening data deposited in PubChem BioAssay by National Center for Advancing Translational Sciences (NCATS).
